Hits are enriched below; roughly 3% of the tested compounds scored in any of these assays.
PPC-1+TRAIL kill: PPC-1 cancer cell killing with TRAIL present; PPC-1 cells + TRAIL, ATPLite viability luminescence; 220,000 tested, 0.41% active; cell killing (% activity), % at 4 µM or 5 µM;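 active = cell killing above 50% in the first pass at 4 µM, then a duplicate retest at 5 µM averaging 50% or more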;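 note: plate controls were cells with TRAIL plus DMSO for no effect and medium-only wells lacking cells for full effect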
SENP8 block-1: SENP8 protease inhibition; 330,000 tested, 1.2% active; Q96LD8; AID 2540; inhibition, % at 10 µM; purified SENP8, Z-RLRGG-aminoluciferin cleavage, luminescence; in the data active = inhibition above about 50%
C8 TRAIL sens: caspase-8 TRAIL sensitization | NB7+C8 cells + TRAIL, ATPlite viability luminescence | AID 624354 | 360,000 tested, 1% active | inhibition (viability loss, TRAIL sensitization), % at 10 µM;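 active = compounds causing at least 50% loss of cell viability in the single-dose screen, relative to plate controls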
SENP8 block-2: blocks human SENP8 cleavage of Nedd8 substrate; Q96LD8; recombinant SENP8, Nedd8 substrate fluorescence; inhibition, % at 20 µM; 360,000 tested, 0.64% active; in the data active = inhibition mostly above about 40%, no sharp cut-off; inactive = mostly below about 27%
SENP6 block: SENP6 protease inhibition; inhibition, % at 10 µM; 330,000 tested, 1.8% active; Recombinant SENP6 catalytic domain, aminoluciferin luminescence; AID 2599; Q9GZR1;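 active = inhibition above about 50% at the single tested dose, limit read from the data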;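 note: plate controls were DMSO wells with enzyme for no effect and DMSO wells lacking enzyme for full effect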
Target sequence (Q9GZR1 628-1112 limits assumed): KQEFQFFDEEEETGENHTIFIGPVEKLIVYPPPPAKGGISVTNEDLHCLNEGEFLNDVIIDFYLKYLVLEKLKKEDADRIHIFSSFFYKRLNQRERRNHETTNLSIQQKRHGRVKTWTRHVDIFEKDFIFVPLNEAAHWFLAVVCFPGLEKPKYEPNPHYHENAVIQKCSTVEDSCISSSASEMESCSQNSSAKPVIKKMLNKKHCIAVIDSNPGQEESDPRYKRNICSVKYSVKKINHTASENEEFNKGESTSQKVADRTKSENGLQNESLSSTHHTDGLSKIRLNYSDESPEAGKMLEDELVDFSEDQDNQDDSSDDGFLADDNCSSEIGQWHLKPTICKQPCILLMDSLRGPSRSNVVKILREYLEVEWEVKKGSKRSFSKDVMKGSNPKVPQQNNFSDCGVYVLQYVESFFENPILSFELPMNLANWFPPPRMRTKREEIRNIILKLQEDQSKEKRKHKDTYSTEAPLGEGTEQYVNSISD
SENP7 inh: SENP7 protease inhibition; inhibition, % at 5 µM; 330,000 tested, 1.5% active; recombinant SENP7, Z-RLRGG-aminoluciferin luminescence, 40 min;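 active = inhibition above about 50% at the single test dose, limit read from the data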;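 note: plate controls were DMSO with enzyme for no effect and no enzyme buffer wells for full effect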
Active calls of the source: *; . = no result given.

SMILES | PPC-1+TRAIL kill | SENP8 block-1 | C8 TRAIL sens | SENP8 block-2 | SENP6 block | SENP7 inh
O=[N+]([O-])c1ccc(Cl)c2c1C1C=CCC1C(c1ccccn1)N2 (centres undefined) | 6 | -6 | -4 | 42* | 9 | 0
CC1CCN(c2ccc(-c3cccc(NC(=O)C(F)(F)F)c3)nn2)CC1 | . | 49 | 97* | -108 | 40 | 4
O=C(c1[nH]c(C(F)(F)F)nc1-c1ccccc1)N1CCN(c2cccc(C(F)(F)F)n2)CC1 | . | . | 16 | -50 | . | .
CCN1/C(=C/c2ccc3cc(C)ccc3[n+]2CC)Sc2ccccc21 | 66* | -5 | 32 | 37 | -8 | -6
O=C1C(=Cc2cccn2-c2ccc(O)cc2)C(=O)c2ccccc21 | 13 | 5 | -10 | 28* | 6 | 3
O=C(NC(=S)Nc1nc2c(s1)CCCC2)c1ccccc1 | 23 | . | 71* | 33 | . | .
Cc1ccc(/C(N)=N/OC(=O)c2ccc3ccccc3c2)cc1 | . | -13 | 90* | -11 | -11 | 49
COCCNC(=O)C1CCCN(Cc2ccc(-c3ccccc3)cc2)CC1 (centres undefined) | . | . | -1 | 14 | . | .
O=C(Nc1ccc(Cl)cc1)c1cccs1 | 10 | 10 | 15 | 30 | -17 | 46
CN(C(=O)c1cc(COc2ccc(F)cc2Cl)on1)C1CCOC1 (centres undefined) | . | . | 8 | 7 | . | .
Cc1noc(C)c1S(=O)(=O)NC(=O)C1(C)CCN1C(=O)Cc1ccc(-c2ccccc2)cc1 (centres undefined) | . | . | -6 | 13 | . | .
CCC(=O)Nc1c(-c2ccc(Cl)cc2)c(=O)c2ccccc2n1C | . | 3 | -19 | -32 | -1 | 7
Cc1c(CN(C)C)c2c(n1C)C(=O)c1ccc(Br)cc1-2 | 1 | -7 | -2 | 13 | 10 | -1
Cc1ccc(/C=C/c2ccc3cccc(O)c3n2)s1 | . | 8 | 25 | -41 | 10 | 4
Cc1ccc(-c2cc(C(=O)N/N=C/c3cccnc3)c3ccccc3n2)cc1C | . | -11 | 61* | -33 | -9 | -8
CCCCCC(NC(=O)C1CCN(C(=O)[C@@H](NS(=O)(=O)c2ccc(C)cc2)C(C)C)CC1)C(=O)O (some centres undefined) | . | -1 | -3 | 19 | -13 | -6
CC(=O)N(C)c1ccc(N=Nc2ccc3ncccc3c2)cc1 | . | . | 62* | 34 | . | .
Cc1c(P(=S)(c2ccccc2)c2ccccc2)[n+]2ccccc2n1C/C=C/c1ccccc1 | . | . | 78* | 8 | . | .
CC(=O)c1cccc(NC(=O)C2Cc3c(-c4ccco4)ccnc3O2)c1 (centres undefined) | . | . | -1 | 0 | . | .
CN(C)S(=O)(=O)c1ccc(NC(=O)COc2cccc3c2OC(C)(C)C3)cc1 | . | 1 | 1 | 9 | 0 | 3
COc1ccc(C=O)cc1COc1ccc([N+](=O)[O-])c(C)c1 | 3 | -3 | 7 | 17 | -16 | 2
CCN(CC)C(=O)C1=C(C)N(CCCOC)C(=O)C(CC(=O)NCCc2ccccn2)C1 (centres undefined) | . | . | -1 | -9 | . | .
CS(=O)(=O)N1N=C(c2ccc(Cl)cc2)CC1c1cccs1 (centres undefined) | -5 | 21 | -5 | 8 | 51* | 40
COc1ccc(OC)c2sc(N(CCN(C)C)C(=O)/C=C/c3cccs3)nc12 | . | 1 | 93* | 23 | -6 | -10
C[C@H]1CN([C@@H](C)CO)C(=O)c2cccc(NS(=O)(=O)c3ccc(Cl)cc3)c2O[C@@H]1CN(C)CC1CCCCC1 | . | 5 | -12 | 5 | -18 | -2
SMILES | PPC-1+TRAIL kill | SENP8 block-1 | C8 TRAIL sens | SENP8 block-2 | SENP6 block | SENP7 inh
S=C(Nc1ccccc1)c1nc2ccccc2s1 | 15 | 48 | 8 | -12 | -17 | 67*
Cc1onc(-c2ccccc2Cl)c1NC(=O)NCc1cccs1 | 13 | -1 | 21 | 7 | -23 | -1
CCOC(=O)c1nnsc1NC(C)=O | 14 | -6 | -3 | 10 | -1 | -3
CCOC(=O)c1c2c(n(C)c1C)C(=O)C(=O)c1ccc(Br)cc1-2 | . | 93* | 97* | 114* | 94* | 97*
Cc1cc(Br)c(OCc2ccc(C(=O)N/N=C/c3ccc[nH]3)cc2)c(Br)c1 | . | 2 | 68* | -415 | -2 | 0
CCOc1cc(CNc2ccc(O)cc2)ccc1OCc1ccc(Cl)cc1Cl | -20 | -6 | 10 | 75* | -3 | 72*
O=c1[nH]cc(C(F)(F)F)cc1NS(=O)(=O)c1ccccc1[N+](=O)[O-] | 3 | 2 | 0 | 12 | 13 | -4

Screens: PubChem BioAssay, Sanford-Burnham Center for Chemical Genomics
